According to PubChem BioAssay (NCI):
Several values for one entry are separate records, joined by “and”; a condition that tells them apart may be missing. Equal values may be shown once. This is part of a sample that, as a whole, favours compounds with a hit. Of some 79,000 tested, about 15% had one in any assay. Activity calls are given as the source filed them. Cut-off read from the data, not from the text of the source: active = growth inhibition above about 70%; inactive = the rest. Where a SMILES comes first, the peptide text is derived from it. The star is where a group is joined. Boc = CC(C)(C)OC(=O)*; OBn = c1ccc(CO*)cc1

Experiments:
[1] = NCI Yeast Anticancer Drug Screen. Data for the rad50 strain (AID 155);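 note: 0% = growth of vehicle-only cultures of the same strain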; details: S. cerevisiae rad50 strain growth inhibition, hits give high values; at 50.0 µM unless noted
How it was run: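 Vehicle-treated cultures provide the reference for the growth inhibition reported for compound-exposed, repair-deficient yeast.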

[2] = NCI Yeast Anticancer Drug Screen. Data for the mec2-1 strain (AID 157); details: S. cerevisiae mec2-1 strain, hits give high values; at 50.0 µM unless noted
How it was run: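 Yeast mec2-1 mutant treated with compound. Readout: growth inhibition vs vehicle controls.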

[3] = NCI Yeast Anticancer Drug Screen. Data for the sgs1 mgt1 strain (AID 161);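 note: 0% = growth of cultures given vehicle only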; details: S. cerevisiae sgs1 mgt1 strain, hits give high values; at 50.0 µM unless noted
How it was run: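 Genetically altered yeast, compound exposure, growth inhibition relative to vehicle.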

[4] = NCI Yeast Anticancer Drug Screen. Data for the cln2 rad14 strain (AID 165);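 note: 0% = growth equal to vehicle treated cultures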; details: S. cerevisiae cln2 rad14 strain, hits give high values; at 50.0 µM unless noted
How it was run: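 cln2 rad14 yeast strain; compound exposure; growth inhibition read vs vehicle controls.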

[5] = NCI Yeast Anticancer Drug Screen. Data for the bub3 strain (AID 167); details: S. cerevisiae bub3 mutant strain, hits give high values; at 50.0 µM unless noted
How it was run: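 Mutant yeast screening strain plus compound; vehicle-treated cultures serve as the 0% inhibition reference.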

[6] = NCI Yeast Anticancer Drug Screen. Data for the mlh1 rad18 strain (AID 175); details: S. cerevisiae mlh1 rad18 strain growth inhibition, hits give high values; at 50.0 µM unless noted
How it was run: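 Yeast w/ defined DNA-repair lesions; compound exposure; growth vs vehicle controls → % inhibition.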

Measured: growth inhibition

CC(C)CC(NC(=O)C(Cc1ccccc1)NC(=O)C(Cc1ccccc1)NC(=O)OC(C)(C)C)C(=O)OCc1ccccc1 (stereo not drawn) (Boc-Phe-Phe-Leu-OBn; configuration not given here)
inactive: [1] -3.15% | [2] -10.3% | [3] -5.95% | [4] -7.2% | [5] 0.95% | [6] 5.95%

O=C(NC(CO)Cc1ccccc1)OCc1ccccc1 (centres undefined)
inactive: [1] -4.15% | [2] -5.25% | [3] 0% | [4] 5.45% | [5] 8.1% | [6] -7.65%

O=C(NNC(=O)c1ccc2ccccc2c1)c1ccc(Cl)cc1
inactive: [1] -19.2% | [2] -51% | [3] -11% | [4] 3.55% | [5] -13.6% | [6] -9.75%

OCCCCC(O)CO (centres undefined)
inactive: [1] -2.55% | [2] -13.7% | [3] -1.1% | [4] -8.65% | [5] -18.6% | [6] -7.3%

CN(C)/C=N/NC(=O)/C(C#N)=C/N(C)C
inactive: [1] -26.1% | [2] 2.3% | [3] -8.15% | [4] -24.8% | [5] -45.1% | [6] -42.9%

NCCCCCN
inactive: [1] 14.4% | [2] -1.05% | [3] -15.9% | [4] 12.3% | [5] -16.7% | [6] -1.45%

C=C(C)[C@H]1C=C[C@@H](OC(=O)c2cccnc2)[C@@]23CO[C@@](C)([C@H](OC(=O)c4cccnc4)[C@@]4(OC(C)=O)C[C@H](C)[C@H](OCCC)[C@@H]4[C@H]2OC(C)=O)[C@H]13
inactive: [1] -11.2% | [2] -6.1% | [3] 27.4% | [4] 35.4% | [5] 22.6%
active: [6] 79.8%

Cc1ccc(C)n1CCCCCCCn1c(C)ccc1C
inactive: [1] -24.7% | [2] -3.5% | [3] 5.15% | [4] -22.8% | [5] 25.1% | [6] -9.8%

Cc1cccc(/C=N/NC(=S)NC(C)(C)C)n1
inactive: [1] -17.4% | [2] -32.4% | [3] -4.45% | [4] 0.1% | [5] 15.8% | [6] -27.1%

O=C(O)Cc1ccc(C(=O)O)cc1
inactive: [1] 21.2% | [2] -1.25% | [3] 5.8% | [4] -13.4% | [5] 13.2% | [6] 32.8%

CC(C)(O)C(=O)O
inactive: [1] -6% and -19% | [2] 6.1% and -1.45% | [3] -8.2% and -10.8% | [4] 2.05% and -32.8% | [5] 7.25% and -3.95% | [6] 6.6% and -4.6%

O=C1c2sc(-c3ccc(Cl)cc3)cc2-n2cccc21
inactive: [1] 9.3% | [2] 15.4% | [3] 2.15% | [4] 2.5% | [5] -9.2% | [6] 26.2%

O=C(Nc1ccc2c(c1)Cc1c(F)cccc1-2)C(F)(F)F
inactive: [1] -4.8% | [2] -16.4% | [3] -3.95% | [4] -7.95% | [5] 9.45% | [6] 11.2%

CCOC(=O)c1ccc(NCc2ccc(CNc3ccc(C(=O)OCC)cc3)cc2)cc1
inactive: [1] -35.4% | [2] -18.2% | [3] -36.2% | [4] -11.8% | [5] -21.4% | [6] -27%

Cc1cc(C(=O)c2ccccc2)on1
inactive: [1] 4.05% | [2] -22.6% | [3] -11.9% | [4] -36.1% | [5] 7.7% | [6] 4.55%

Cc1cc(Cl)ccc1N=C1NC(=O)C(CC(=O)Nc2ccc([N+](=O)[O-])cc2[N+](=O)[O-])S1 (centres undefined)
inactive: [1] 25.1% | [2] -4% | [3] 12.1% | [4] -58.9% | [5] 13% | [6] 33.1%

C#CCOCC12C=CC(O1)C1C(=O)N(C)C(=O)C12 (centres undefined)
inactive: [1] -11.4% and 8.1% | [2] 33.5% and 38.6% | [3] 8.75% and -3.95% | [4] 7.65% and 36.2% | [5] 24.6% and 33.4% | [6] -13.3% and 6.25%

CC(=O)c1oc2cc([N+](=O)[O-])c3ccccc3c2c1C
inactive: [1] 14.7% | [2] -8.55% | [3] 26.3% | [4] 11.6% | [5] -5.35% | [6] 40.1%

CN(Cc1ccccc1Cl)C(=O)Nc1cccc(Cl)c1
inactive: [1] 61.5%
active: [2] 78% | [3] 80.7% | [4] 80% | [5] 86.7% | [6] 90.2%

O=C(N1CCN(C(=O)S(=O)(=O)c2ccccc2)CC1)S(=O)(=O)c1ccccc1
inactive: [1] 29.9% | [2] -16.9% | [3] 19.8% | [4] 20.1% | [5] 1.85% | [6] -3.55%

C=C(Br)CNC(=O)C(O)(c1ccccc1)c1ccccc1
inactive: [1] -4.15% | [2] 3.65% | [3] 0% | [4] -15.6% | [5] 5.15% | [6] -16.9%

CCC(CC)C(O)C(C)C(C)O (centres undefined)
inactive: [1] 1.3% | [2] -8.8% | [3] -10.6% | [4] 4.8% | [5] -11.2% | [6] -4.75%

O=C(O)c1nc2cn1/C=C\C=NCC1=CN3C=CC=NC3(C(=O)O)N1C2 (centres undefined)
inactive: [1] -14.6% | [2] -2.95% | [3] -12.4% | [4] -43.2% | [5] 1.05% | [6] -18.9%

COc1ccc(C2OC3=C(Nc4ccccc4N3)C2=O)cc1 (centres undefined)
inactive: [1] 19.5% | [2] 5.8% | [3] 27.4% | [4] 14.1% | [5] -14.3% | [6] 46.2%

Cc1ccc(NC(=O)CCS)cc1
inactive: [1] -1.75% | [2] -25.9% | [3] 9.5% | [4] 2.1% | [5] -13.2% | [6] 15.9%

COC(=O)C(C(=O)OC)C1CCCC(=O)C1 (centres undefined)
inactive: [1] -2.3% | [2] -10% | [3] -10.6% | [4] -6.7% | [5] -24.7% | [6] 13.8%

CCCn1/c(=N\N=O)sc2ccccc21
inactive: [1] -0.45% | [2] 2.9% | [3] -5.5% | [4] -29.6% | [5] -23.1% | [6] 7%

COc1cc2c(cc1OC)C1CC3(CCN1CC2)CC(=O)NC3=O (centres undefined)
inactive: [1] -8.65% | [2] -5.5% | [3] -4.75% | [4] -78.8% | [5] -11.9% | [6] 1.35%

CC12C(=C(C#N)C(=N)N1c1ccc(Cl)c(Cl)c1)C=C(O)CC2SCCS(=O)(=O)O (centres undefined)
inactive: [1] 13.2% | [2] 1.4% | [3] -1% | [4] 27.4% | [5] -11.4% | [6] 10.8%

O=[N+]([O-])c1cccc(Nc2nc(Cl)nc(Cl)n2)c1
inactive: [1] -0.65% | [2] 21% | [3] 5.25% | [4] -8.25% | [5] -18.8% | [6] -14.5%

COc1ccc2c(c1)c(C)cc[n+]2C
inactive: [1] -3.3% | [2] 8.5% | [3] -5.9% | [4] -9.65% | [5] -3.05% | [6] -19.3%

COc1ccc2oc3cc(Cl)ccc3c(=O)c2c1
inactive: [1] 4.8% | [2] 0.85% | [3] -8.85% | [4] 4.35% | [5] 30.4% | [6] 14.2%

C/C=C(/I)CBr
inactive: [1] 28.4% | [2] 1.1% | [3] 1.75% | [4] 3.05% | [5] 12.2% | [6] 21.3%

CN(C)CCNC(=O)Nc1cccc2ccccc12
inactive: [1] 16% | [2] 8.35% | [3] -0.8% | [4] 16.6% | [5] -6.5% | [6] 2.25%

CCOc1ccccc1Nc1ccc(N)cc1S(=O)(=O)O
inactive: [1] 9.45% | [2] 0.85% | [3] -31.5% | [4] -6.2% | [5] 1.35% | [6] -8.05%

O=[N+]([O-])c1cccc(/C=N/Nc2ccc(S(=O)(=O)O)cc2)c1
inactive: [1] 18.6% | [2] 19.3% | [3] -1.9% | [4] 2.5% | [5] 12.7% | [6] 39.2%

Cc1cccc(C)c1NC(=O)Nc1ccccc1C(N)=O
inactive: [1] 4.85% | [2] 22.8% | [3] 35.5% | [4] -6.75% | [5] 17.1% | [6] -17.4%

C/C(=N\NC(N)=O)c1ccc(Br)c2ccccc12
inactive: [1] -19.1% | [2] 12.9% | [3] -3.35% | [4] 4.05% | [5] 1.05% | [6] -1.2%

Cc1ccc(C(=O)C[n+]2ccc3ccccc3c2)c(O)c1
inactive: [1] -17.1% | [2] -17.9% | [3] -20.2% | [4] -51.9% | [5] -14.3% | [6] 1.25%
